Data from PMC7862700, “An all-to-all approach to the identification of sequence-specific readers for epigenetic DNA modifications on cytosine”.

Key:
Assay in all cases: DAPPL (digital affinity profiling via proximity ligation, sequencing); 10 mM Tris-HCl pH 7.5, 50 mM NaCl, 1 mM DTT, 4% glycerol, room temperature, 30 min; GST-TFs on glutathione beads, 16-mer random dsDNA library, 0.1% formaldehyde crosslink after washing; high values mean tight binding
[1] = target: T1, FLI1 (Homo sapiens, UniProt Q01543 1-452); conditions: protein: recombinant; tags: N-terminal GST; dsDNA, one strand shown
T1 sequence: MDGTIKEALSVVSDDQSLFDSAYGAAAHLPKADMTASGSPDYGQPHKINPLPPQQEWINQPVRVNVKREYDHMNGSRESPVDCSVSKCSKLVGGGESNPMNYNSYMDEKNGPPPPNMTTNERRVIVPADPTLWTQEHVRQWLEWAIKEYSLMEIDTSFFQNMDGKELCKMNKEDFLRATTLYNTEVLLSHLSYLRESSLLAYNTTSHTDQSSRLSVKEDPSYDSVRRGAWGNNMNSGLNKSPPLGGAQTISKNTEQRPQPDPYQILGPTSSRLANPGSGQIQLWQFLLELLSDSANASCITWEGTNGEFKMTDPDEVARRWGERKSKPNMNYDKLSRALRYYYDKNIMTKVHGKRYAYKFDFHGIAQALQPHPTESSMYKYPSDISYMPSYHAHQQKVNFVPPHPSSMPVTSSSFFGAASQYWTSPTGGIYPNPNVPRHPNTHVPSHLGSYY
How it was run: (§1)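 Binding signal is given per hexamer as its read frequency for a factor divided by its frequency in the tag-only sample. GST-fused human transcription factors were expressed in yeast, captured on glutathione beads, barcoded with DNA and pooled with that sample, then incubated with 200 nmole of a 16-mer random double-stranded DNA library in Tris/NaCl/DTT/glycerol buffer for 30 min at room temperature. The pools were then washed, crosslinked, proximity-ligated, amplified by PCR and sequenced on an Illumina NextSeq500.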

[2] = target: T2, ELK1 (Homo sapiens, UniProt P19419 1-428); conditions: protein: recombinant; tags: N-terminal GST; dsDNA, one strand shown
T2 sequence: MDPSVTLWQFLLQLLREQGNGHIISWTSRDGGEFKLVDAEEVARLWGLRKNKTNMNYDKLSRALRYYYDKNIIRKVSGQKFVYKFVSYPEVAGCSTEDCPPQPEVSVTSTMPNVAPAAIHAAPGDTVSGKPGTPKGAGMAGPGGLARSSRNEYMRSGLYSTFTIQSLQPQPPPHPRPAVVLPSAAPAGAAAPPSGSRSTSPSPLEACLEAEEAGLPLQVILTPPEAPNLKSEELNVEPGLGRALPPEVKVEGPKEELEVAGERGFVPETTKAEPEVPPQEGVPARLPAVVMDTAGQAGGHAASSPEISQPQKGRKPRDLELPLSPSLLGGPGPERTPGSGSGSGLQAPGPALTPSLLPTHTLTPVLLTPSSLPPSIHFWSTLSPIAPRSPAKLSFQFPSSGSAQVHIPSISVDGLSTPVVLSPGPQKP
How it was run: as §1

[3] = target: T3, GABPA (Homo sapiens, UniProt Q06546 1-454); conditions: protein: recombinant; tags: N-terminal GST; dsDNA, one strand shown
T3 sequence: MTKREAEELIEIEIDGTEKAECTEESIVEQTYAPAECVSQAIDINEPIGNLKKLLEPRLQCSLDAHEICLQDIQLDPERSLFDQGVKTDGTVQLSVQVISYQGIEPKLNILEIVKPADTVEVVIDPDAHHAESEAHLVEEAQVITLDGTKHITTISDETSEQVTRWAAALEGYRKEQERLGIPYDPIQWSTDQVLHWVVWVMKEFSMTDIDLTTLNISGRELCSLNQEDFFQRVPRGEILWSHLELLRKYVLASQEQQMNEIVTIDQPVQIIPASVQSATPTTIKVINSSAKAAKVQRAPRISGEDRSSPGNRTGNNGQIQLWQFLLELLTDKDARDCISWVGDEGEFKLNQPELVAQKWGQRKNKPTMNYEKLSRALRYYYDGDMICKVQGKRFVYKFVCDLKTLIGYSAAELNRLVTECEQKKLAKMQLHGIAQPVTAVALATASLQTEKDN
How it was run: as §1

[4] = target: T4, ERG (Homo sapiens, UniProt P11308 1-479); conditions: protein: recombinant; tags: N-terminal GST; dsDNA, one strand shown
T4 sequence: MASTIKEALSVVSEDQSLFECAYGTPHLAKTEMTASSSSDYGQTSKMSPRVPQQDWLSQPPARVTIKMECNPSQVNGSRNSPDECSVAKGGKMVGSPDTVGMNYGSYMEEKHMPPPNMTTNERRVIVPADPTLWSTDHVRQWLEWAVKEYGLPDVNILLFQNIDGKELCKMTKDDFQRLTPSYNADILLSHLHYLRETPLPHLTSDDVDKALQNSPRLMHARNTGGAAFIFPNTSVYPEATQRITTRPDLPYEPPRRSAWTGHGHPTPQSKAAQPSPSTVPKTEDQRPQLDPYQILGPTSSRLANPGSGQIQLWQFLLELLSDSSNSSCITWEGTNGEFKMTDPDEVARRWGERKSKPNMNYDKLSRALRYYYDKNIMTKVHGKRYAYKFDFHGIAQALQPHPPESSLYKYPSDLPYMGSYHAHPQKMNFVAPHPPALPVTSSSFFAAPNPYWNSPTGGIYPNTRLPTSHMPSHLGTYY
How it was run: as §1

[5] = target: ELF1 (Homo sapiens, UniProt P32519 1-619); conditions: protein: recombinant; tags: N-terminal GST; dsDNA, one strand shown
How it was run: as §1

[6] = target: T5, EHF (Homo sapiens, UniProt Q9NZC4 1-300); conditions: protein: recombinant; tags: N-terminal GST; dsDNA, one strand shown
T5 sequence: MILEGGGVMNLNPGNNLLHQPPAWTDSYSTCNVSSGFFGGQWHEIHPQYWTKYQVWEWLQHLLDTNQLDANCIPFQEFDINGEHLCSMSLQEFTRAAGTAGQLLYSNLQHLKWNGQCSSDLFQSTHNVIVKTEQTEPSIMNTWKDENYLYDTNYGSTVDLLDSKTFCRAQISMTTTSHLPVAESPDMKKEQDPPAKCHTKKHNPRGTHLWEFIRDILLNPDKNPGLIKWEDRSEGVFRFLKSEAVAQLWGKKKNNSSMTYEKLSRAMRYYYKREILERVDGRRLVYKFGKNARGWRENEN
How it was run: as §1

[7] = target: SPI1 (Homo sapiens, UniProt P17947 1-270); conditions: protein: recombinant; tags: N-terminal GST; dsDNA, one strand shown
How it was run: as §1

[8] = target: SPIB (Homo sapiens, UniProt Q01892 1-262); conditions: protein: recombinant; tags: N-terminal GST; dsDNA, one strand shown
How it was run: as §1

[9] = target: T6, ELK3 (Homo sapiens, UniProt P41970 1-407); conditions: protein: recombinant; tags: N-terminal GST; dsDNA, one strand shown
T6 sequence: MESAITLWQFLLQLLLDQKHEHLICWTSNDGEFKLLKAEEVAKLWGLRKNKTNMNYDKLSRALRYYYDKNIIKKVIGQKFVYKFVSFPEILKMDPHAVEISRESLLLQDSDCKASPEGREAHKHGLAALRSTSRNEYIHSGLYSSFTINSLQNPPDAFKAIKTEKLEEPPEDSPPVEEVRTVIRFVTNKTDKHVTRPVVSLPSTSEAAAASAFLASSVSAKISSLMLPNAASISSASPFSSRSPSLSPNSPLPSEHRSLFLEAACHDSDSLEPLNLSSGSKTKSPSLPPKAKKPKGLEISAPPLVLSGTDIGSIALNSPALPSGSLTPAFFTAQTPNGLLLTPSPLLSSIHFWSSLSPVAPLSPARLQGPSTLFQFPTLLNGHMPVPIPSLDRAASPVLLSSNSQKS
How it was run: as §1

[10] = target: T7, FEV (Homo sapiens, UniProt Q99581 1-238); conditions: protein: recombinant; tags: N-terminal GST; dsDNA, one strand shown
T7 sequence: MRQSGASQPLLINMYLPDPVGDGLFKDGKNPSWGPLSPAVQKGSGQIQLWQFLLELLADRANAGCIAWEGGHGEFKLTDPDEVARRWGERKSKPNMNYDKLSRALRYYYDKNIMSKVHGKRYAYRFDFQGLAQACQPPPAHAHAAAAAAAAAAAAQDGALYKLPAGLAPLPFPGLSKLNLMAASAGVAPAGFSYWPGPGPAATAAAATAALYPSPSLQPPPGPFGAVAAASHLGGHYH
How it was run: as §1

[11] = target: ETV5 (Homo sapiens, UniProt P41161 1-510); conditions: protein: recombinant; tags: N-terminal GST; dsDNA, one strand shown
How it was run: as §1

[12] = target: HSF1 (Homo sapiens, UniProt Q00613 1-529); conditions: protein: recombinant; tags: N-terminal GST; chain copies: 3; dsDNA, one strand shown
How it was run: as §1

[13] = target: T8, SPIC (Homo sapiens, UniProt Q8N5J4 1-248); conditions: protein: recombinant; tags: N-terminal GST; dsDNA, one strand shown
T8 sequence: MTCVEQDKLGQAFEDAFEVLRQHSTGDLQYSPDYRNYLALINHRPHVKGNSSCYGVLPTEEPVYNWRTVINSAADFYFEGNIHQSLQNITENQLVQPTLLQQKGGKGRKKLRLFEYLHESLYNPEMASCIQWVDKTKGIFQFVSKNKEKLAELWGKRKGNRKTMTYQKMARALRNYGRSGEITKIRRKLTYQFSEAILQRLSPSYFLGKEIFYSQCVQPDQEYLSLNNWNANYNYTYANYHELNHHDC
How it was run: as §1

[14] = target: ELF4 (Homo sapiens, UniProt Q99607 1-663); conditions: protein: recombinant; tags: N-terminal GST; dsDNA, one strand shown
How it was run: as §1

[15] = target: T9, ELK4 (Homo sapiens, UniProt P28324-2 1-405); conditions: protein: recombinant; tags: N-terminal GST; dsDNA, one strand shown
T9 sequence: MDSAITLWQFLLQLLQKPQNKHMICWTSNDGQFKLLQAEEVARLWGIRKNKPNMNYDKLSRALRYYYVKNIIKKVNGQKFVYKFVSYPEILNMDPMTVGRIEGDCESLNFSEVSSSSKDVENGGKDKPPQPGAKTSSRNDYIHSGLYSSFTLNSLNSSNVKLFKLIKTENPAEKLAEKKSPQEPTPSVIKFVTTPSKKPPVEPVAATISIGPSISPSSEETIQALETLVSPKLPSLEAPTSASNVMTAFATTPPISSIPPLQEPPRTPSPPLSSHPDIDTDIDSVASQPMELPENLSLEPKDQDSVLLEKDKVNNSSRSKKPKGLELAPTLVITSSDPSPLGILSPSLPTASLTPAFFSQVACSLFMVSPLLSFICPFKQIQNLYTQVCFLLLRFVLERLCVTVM
How it was run: as §1

[16] = target: T10, ETV2 (Homo sapiens, UniProt O00321 1-342); conditions: protein: recombinant; tags: N-terminal GST; dsDNA, one strand shown
T10 sequence: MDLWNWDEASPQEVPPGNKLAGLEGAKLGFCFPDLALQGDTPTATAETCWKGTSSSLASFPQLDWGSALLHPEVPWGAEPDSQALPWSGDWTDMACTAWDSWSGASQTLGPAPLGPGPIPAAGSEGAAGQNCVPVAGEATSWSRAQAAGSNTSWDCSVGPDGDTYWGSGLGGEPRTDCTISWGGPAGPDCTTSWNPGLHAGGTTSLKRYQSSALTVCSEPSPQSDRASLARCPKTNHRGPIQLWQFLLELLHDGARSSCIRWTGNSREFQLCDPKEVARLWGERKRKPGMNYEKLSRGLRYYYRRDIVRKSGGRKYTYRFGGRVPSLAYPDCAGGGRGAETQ
How it was run: as §1

[17] = target: T11, ELF3 (Homo sapiens, UniProt P78545 1-371); conditions: protein: recombinant; tags: N-terminal GST; dsDNA, one strand shown
T11 sequence: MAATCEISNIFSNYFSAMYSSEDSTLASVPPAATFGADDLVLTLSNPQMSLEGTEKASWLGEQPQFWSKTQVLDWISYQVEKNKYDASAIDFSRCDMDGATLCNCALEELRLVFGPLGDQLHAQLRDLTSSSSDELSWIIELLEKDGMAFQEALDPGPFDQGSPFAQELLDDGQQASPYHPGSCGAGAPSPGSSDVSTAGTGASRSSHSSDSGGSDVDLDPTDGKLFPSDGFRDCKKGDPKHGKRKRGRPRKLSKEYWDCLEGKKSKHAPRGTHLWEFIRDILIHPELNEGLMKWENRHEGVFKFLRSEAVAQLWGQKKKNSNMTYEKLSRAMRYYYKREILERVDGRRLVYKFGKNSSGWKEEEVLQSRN
How it was run: as §1

[18] = target: CRX (Homo sapiens, UniProt O43186 1-299); conditions: protein: recombinant; tags: N-terminal GST; dsDNA, one strand shown
How it was run: as §1

[19] = target: ETV1 (Homo sapiens, UniProt P50549 1-477); conditions: protein: recombinant; tags: N-terminal GST; dsDNA, one strand shown
How it was run: as §1

Sequence of ELF1 (P32519 whole entry): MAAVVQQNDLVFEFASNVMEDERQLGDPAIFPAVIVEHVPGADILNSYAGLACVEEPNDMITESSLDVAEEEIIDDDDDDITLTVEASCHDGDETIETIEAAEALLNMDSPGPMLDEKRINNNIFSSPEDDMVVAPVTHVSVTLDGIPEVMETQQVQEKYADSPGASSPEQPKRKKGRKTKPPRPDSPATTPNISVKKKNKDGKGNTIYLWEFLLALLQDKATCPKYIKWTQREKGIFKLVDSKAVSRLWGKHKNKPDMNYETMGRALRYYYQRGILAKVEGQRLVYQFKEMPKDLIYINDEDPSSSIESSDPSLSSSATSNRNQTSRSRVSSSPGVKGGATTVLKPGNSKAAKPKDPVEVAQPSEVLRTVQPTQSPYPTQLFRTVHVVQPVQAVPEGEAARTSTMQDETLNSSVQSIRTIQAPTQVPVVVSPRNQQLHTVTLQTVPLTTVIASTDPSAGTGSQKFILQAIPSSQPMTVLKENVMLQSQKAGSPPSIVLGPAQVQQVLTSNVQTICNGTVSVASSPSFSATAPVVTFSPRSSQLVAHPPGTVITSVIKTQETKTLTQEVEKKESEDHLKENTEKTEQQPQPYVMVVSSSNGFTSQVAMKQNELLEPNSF
Sequence of ETV5 (P41161 whole entry): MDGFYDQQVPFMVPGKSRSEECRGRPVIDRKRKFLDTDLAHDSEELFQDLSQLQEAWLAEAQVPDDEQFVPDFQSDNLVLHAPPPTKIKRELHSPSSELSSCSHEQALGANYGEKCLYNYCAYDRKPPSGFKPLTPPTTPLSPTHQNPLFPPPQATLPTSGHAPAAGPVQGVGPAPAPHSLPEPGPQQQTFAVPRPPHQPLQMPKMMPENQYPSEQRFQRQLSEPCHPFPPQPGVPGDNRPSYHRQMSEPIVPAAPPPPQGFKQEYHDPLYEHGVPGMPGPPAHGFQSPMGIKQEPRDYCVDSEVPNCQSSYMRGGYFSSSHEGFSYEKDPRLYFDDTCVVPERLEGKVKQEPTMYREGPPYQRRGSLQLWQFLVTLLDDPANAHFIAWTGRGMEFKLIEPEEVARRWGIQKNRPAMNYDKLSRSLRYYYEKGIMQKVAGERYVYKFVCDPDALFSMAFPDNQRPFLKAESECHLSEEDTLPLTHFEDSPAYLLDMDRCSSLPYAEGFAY
Sequence of HSF1 (Q00613 whole entry): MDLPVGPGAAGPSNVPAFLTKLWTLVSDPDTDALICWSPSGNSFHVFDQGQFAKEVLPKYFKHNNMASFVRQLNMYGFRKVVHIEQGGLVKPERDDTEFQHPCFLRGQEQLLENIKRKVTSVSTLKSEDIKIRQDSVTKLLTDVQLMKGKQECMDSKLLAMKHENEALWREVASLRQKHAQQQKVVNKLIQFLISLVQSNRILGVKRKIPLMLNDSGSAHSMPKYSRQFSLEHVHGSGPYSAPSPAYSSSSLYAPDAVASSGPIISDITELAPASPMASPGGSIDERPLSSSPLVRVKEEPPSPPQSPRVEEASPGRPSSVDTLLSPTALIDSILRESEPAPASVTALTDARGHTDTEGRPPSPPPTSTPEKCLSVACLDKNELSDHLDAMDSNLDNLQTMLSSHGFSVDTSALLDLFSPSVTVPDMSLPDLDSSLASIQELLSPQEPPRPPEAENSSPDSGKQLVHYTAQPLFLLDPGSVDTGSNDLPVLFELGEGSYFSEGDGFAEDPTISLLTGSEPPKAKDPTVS
Sequence of CRX (O43186 whole entry): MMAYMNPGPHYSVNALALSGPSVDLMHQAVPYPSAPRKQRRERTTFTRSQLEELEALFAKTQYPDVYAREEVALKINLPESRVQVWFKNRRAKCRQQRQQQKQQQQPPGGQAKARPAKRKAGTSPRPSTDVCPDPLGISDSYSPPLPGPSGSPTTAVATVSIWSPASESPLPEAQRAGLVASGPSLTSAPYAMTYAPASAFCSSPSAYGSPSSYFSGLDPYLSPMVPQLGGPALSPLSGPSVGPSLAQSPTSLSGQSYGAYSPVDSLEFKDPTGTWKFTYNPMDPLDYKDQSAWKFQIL
Sequence of SPIB (Q01892 whole entry): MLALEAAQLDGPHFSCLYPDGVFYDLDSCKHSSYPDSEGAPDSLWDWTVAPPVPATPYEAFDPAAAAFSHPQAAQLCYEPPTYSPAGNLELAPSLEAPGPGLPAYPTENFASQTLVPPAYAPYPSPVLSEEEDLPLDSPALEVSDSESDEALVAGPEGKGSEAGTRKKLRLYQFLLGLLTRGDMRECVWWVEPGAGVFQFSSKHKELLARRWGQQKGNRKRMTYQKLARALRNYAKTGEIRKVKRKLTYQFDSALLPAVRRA
Sequence of ETV1 (P50549 whole entry): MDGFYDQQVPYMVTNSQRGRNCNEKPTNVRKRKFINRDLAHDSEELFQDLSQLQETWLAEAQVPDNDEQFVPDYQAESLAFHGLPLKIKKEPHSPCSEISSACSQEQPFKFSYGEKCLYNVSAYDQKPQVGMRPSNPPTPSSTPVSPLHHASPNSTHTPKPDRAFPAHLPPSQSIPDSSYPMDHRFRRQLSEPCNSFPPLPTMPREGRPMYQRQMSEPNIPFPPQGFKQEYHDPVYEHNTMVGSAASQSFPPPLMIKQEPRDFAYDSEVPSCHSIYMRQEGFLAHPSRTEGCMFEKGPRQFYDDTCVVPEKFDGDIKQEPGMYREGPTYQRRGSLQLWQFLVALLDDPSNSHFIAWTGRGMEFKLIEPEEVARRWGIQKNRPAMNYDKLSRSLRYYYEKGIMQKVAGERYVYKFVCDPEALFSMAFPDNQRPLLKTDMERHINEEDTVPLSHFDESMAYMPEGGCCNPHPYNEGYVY
Sequence of ELF4 (Q99607 whole entry): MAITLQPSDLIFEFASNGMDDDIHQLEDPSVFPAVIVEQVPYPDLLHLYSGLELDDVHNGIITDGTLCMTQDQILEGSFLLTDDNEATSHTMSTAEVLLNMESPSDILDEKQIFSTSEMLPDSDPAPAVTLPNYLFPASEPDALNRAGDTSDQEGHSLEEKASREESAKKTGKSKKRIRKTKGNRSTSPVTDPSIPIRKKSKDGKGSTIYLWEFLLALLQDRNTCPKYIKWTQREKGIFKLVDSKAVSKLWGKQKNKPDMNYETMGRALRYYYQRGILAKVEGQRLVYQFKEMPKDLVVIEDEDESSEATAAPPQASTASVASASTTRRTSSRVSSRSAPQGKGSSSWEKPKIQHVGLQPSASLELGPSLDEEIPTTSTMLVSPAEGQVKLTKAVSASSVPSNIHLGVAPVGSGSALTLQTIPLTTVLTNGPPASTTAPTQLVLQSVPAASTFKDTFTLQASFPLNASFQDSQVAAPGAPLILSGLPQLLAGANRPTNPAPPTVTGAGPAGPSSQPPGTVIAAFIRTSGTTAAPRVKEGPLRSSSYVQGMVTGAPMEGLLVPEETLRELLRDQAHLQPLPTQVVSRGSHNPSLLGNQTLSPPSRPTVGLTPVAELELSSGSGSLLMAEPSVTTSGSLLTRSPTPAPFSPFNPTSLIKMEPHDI

GCTTCT
binding signal [1]: 1.41 fold enrichment (6-mer frequency, TF over GST control)
binding signal [2]: 1.49 fold enrichment (6-mer frequency, TF over GST control)
binding signal [3]: 1.53 fold enrichment (6-mer frequency, TF over GST control)
binding signal [4]: 1.44 fold enrichment (6-mer frequency, TF over GST control)
binding signal [5]: 1.59 fold enrichment (6-mer frequency, TF over GST control)
binding signal [6]: 1.52 fold enrichment (6-mer frequency, TF over GST control)
binding signal [7]: 1.43 fold enrichment (6-mer frequency, TF over GST control)
binding signal [8]: 1.51 fold enrichment (6-mer frequency, TF over GST control)
binding signal [9]: 1.61 fold enrichment (6-mer frequency, TF over GST control)
binding signal [10]: 1.41 fold enrichment (6-mer frequency, TF over GST control)
binding signal [11]: 1.57 fold enrichment (6-mer frequency, TF over GST control)
binding signal [12]: 2.32 fold enrichment (6-mer frequency, TF over GST control)
binding signal [13]: 1.48 fold enrichment (6-mer frequency, TF over GST control)
binding signal [14]: 1.6 fold enrichment (6-mer frequency, TF over GST control)
binding signal [15]: 1.4 fold enrichment (6-mer frequency, TF over GST control)
binding signal [16]: 1.46 fold enrichment (6-mer frequency, TF over GST control)
binding signal [17]: 1.25 fold enrichment (6-mer frequency, TF over GST control)
binding signal [18]: 1.81 fold enrichment (6-mer frequency, TF over GST control)
binding signal [19]: 1.42 fold enrichment (6-mer frequency, TF over GST control)
